Results filed as inconclusive are left out. A call without a number means that no potency is given here. Calls of active or inactive are those of the source. Unless noted, calls follow the shape of the dose curve; as a rule, active = well fitted curve in the direction sought with a large enough effect in the repeat runs; inconclusive = weak or mixed curves; inactive = no such curve, though single readings can be large; an effect the other way counts as inactive or inconclusive.
Columns and labels:
[1] = qHTS assay to identify small molecule antagonists of the glucocorticoid receptor (GR) signaling pathway - cell viability counter screen (AID 720693); also: nearly all actives have a fitted effect of over 55% in size; also: potency is read from the fitted curve at half-maximal effect
[2] = qHTS assay for identifying genotoxic compounds that show differential cytotoxicity against isogenic chicken DT40 cell lines with known DNA damage response pathways - wild type cell line (AID 743012); also: nearly all actives have a fitted effect of over 60% in size; also: potency is read from the fitted curve at half-maximal effect
Procedure, shortened: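 300 wt DT40 cells/well; cpd (DMSO) pintool-transferred after ~0.5 h at 37 C/5% CO2; 40 h incubation; CellTiter-Glo added, 30 min RT; luminescence read.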

[3] = qHTS assay for identifying genotoxic compounds that show differential cytotoxicity against isogenic chicken DT40 cell lines with known DNA damage response pathways - Rev3 mutant cell line (AID 743014); also: nearly all actives have a fitted effect of over 55% in size; also: potency is read from the fitted curve at half-maximal effect
[4] = qHTS assay for identifying genotoxic compounds that show differential cytotoxicity against isogenic chicken DT40 cell lines with known DNA damage response pathways - Rad54/Ku70 mutant cell line (AID 743015); also: nearly all actives have a fitted effect of over 60% in size; also: potency is read from the fitted curve at half-maximal effect
[5] = qHTS assay to identify small molecule antagonists of the androgen receptor (AR) signaling pathway - cell viability counter screen (AID 743033; also: nearly all actives have a fitted effect of over 45% in size; also: potency is read from the fitted curve at half-maximal effect)
[6] = qHTS assay to identify small molecule antagonists of the androgen receptor (AR) signaling pathway using the MDA cell line - cell viability counter screen (AID 743041; also: nearly all actives have a fitted effect of over 45% in size)
Procedure, shortened: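 In this qHTS counter assay, fluorescence intensity after CellTiter-Fluor addition indicated viability of MDA-kb2 AR-luc cells given compounds and R1881 for 16 h at 37C.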

[7] = target: Androgen receptor (Homo sapiens) (UniProt P10275); assay: qHTS assay to identify small molecule antagonists of the androgen receptor (AR) signaling pathway (AID 743035; active = well fitted inhibition curve with a large enough effect in the signal ratio in the repeat runs, not every such curve was filed as active; the % refers to the signal ratio; also: potency is read from the fitted curve at half-maximal effect)
Procedure, shortened: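 In this cell-based reporter screen, compounds were tested in concentration series against R1881-activated HEK293 cells expressing beta-lactamase under UAS control; after 16 h at 37C, FRET substrate was added and fluorescence read 2 h later.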

[8] = target: Androgen receptor (Homo sapiens) (UniProt P10275); assay: qHTS assay to identify small molecule agonists of the androgen receptor (AR) signaling pathway using the MDA cell line (AID 743040; also: nearly all actives have a fitted effect of over 20% in size; also: potency is read from the fitted curve at half-maximal effect)
Procedure, shortened: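 Cell-based luciferase reporter: MDA-kb2, MMTV promoter (AR + GR response elements). 16 h compound exposure at 37C; ONE-Glo, 30 min RT, luminescence.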

[9] = target: Androgen receptor (Homo sapiens) (UniProt P10275); assay: qHTS assay to identify small molecule antagonists of the androgen receptor (AR) signaling pathway using the MDA cell line (AID 743042; also: nearly all actives have a fitted effect of over 55% in size)
Procedure, shortened: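 MDA-kb2 cells (human breast carcinoma, stably carrying an MMTV-luciferase reporter responsive to AR and GR) were plated at 3,000 cells/well and preincubated 5 hr at 37C, then given compound plus R1881 agonist for 16 h. ONE-Glo luminescence was read.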

[10] = target: Androgen receptor (Homo sapiens) (UniProt P10275); assay: qHTS assay to identify small molecule agonists of the androgen receptor (AR) signaling pathway (AID 743036; active = well fitted activation curve with a large enough effect in the signal ratio in the repeat runs, with a control signal flat, not every such curve was filed as active; the % refers to the signal ratio)
Procedure, shortened: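 In this Tox21 qHTS, 2,000 HEK293 AR-bla cells per well were incubated with compounds for 16 h at 37C and 5% CO2. Fluorescence intensity was recorded 2 h after adding LiveBLAzer B/G FRET substrate at room temperature.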

Sequence of Androgen receptor (Homo sapiens) (P10275 whole entry, looked up): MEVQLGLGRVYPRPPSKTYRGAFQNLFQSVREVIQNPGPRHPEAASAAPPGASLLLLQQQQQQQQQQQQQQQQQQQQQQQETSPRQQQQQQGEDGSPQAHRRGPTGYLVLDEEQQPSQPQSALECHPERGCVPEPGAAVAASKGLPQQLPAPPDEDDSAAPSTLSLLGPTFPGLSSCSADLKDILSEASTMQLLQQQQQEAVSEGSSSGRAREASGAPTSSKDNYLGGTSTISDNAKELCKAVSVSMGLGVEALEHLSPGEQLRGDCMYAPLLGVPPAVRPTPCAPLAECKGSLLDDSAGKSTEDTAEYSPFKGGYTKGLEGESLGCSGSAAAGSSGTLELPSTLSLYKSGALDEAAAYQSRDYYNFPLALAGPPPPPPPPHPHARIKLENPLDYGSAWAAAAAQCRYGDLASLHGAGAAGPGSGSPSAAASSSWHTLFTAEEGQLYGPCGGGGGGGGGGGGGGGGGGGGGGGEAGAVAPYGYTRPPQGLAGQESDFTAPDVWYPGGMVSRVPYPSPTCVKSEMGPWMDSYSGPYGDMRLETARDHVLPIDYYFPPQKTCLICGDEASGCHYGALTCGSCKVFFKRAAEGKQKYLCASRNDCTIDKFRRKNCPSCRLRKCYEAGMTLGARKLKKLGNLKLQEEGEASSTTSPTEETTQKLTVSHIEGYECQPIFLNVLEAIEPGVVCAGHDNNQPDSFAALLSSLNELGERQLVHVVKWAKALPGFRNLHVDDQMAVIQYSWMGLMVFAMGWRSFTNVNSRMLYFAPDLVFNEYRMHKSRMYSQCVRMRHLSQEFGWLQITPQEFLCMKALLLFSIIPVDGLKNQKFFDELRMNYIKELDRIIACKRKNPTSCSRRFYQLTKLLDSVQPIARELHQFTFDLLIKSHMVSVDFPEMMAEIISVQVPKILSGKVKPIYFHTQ

With COc1cccc(CCc2ccccc2OCC(CN(C)C)OC(=O)CCC(=O)O)c1 (configuration not stated) the Potency [1] was “inactive”, the Potency [2] was 8.41 µM (active) and the Potency [3] was 10.6 µM (active). The Potency [4] was 11.9 µM (active), the Potency [5] was “inactive” and the Potency [6] was “inactive”.

For Cn1cnc2ncnc(N)c21, the Potency [1] was “inactive”, the Potency [2] was “inactive” and the Potency [3] was “inactive”. For the same molecule, the Potency [4] was “inactive”, the Potency [5] was “inactive” and the Potency [6] was “inactive”.

In the case of CCCCCCOc1ccc(O)cc1, the Potency [1] is reported as “inactive”, the Potency [2] is reported as 6.11 µM (active) and the Potency [3] is reported as 5.45 µM (active). The Potency [4] was 7.7 µM (active), the Potency [7] was 24.5 µM (active) and the Potency [8] was “inactive”. For the same molecule, the Potency [6] was “inactive” and the Potency [9] was “inactive”.

For Oc1ccc(-c2ccccc2)c(Cl)c1, the Potency [1] was “inactive”, the Potency [2] was “inactive” and the Potency [3] was 30.6 µM (active). The Potency [4] was 30.6 µM (active), the outcome [10] was “inactive” and the Potency [8] was 68.6 µM (active). The Potency [6] was “inactive” and the Potency [9] was “inactive”.

In the case of CSc1c(Cl)c(Cl)c(Cl)c(Cl)c1Cl, the Potency [1] is reported as “inactive”, the Potency [2] is reported as “inactive” and the Potency [4] is reported as “inactive”. The Potency [5] was “inactive” and the Potency [6] was “inactive”.

In the case of CC(C)OC(=O)c1cc(C(=O)OC(C)C)cc([N+](=O)[O-])c1, the Potency [1] is reported as “inactive”, the Potency [4] is reported as 55.8 µM (active) and the Potency [5] is reported as “inactive”.

For CC1CCCNC1 (configuration not stated), the Potency [1] was “inactive” and the Potency [6] was “inactive”.

For O=C1OC(=O)c2cccc3cccc1c23, the Potency [1] was “inactive”, the Potency [3] was 15.5 µM (active) and the Potency [4] was 13.8 µM (active). For the same molecule, the Potency [5] was “inactive” and the Potency [6] was “inactive”.

In the case of Oc1ccc(-c2ccc(O)cc2)cc1, the Potency [1] is reported as “inactive”, the Potency [3] is reported as 17.3 µM (active) and the Potency [4] is reported as 24.5 µM (active). The Potency [5] was “inactive” and the Potency [6] was “inactive”.

For Nc1cc(Cl)c([N+](=O)[O-])cc1O, the Potency [1] was “inactive” and the Potency [5] was “inactive”.

For CN1[C@@H]2CC[C@@H]1CC(OC(=O)C(CO)c1ccccc1)C2 (some centres not stated), the Potency [1] was “inactive”, the Potency [5] was “inactive” and the Potency [6] was “inactive”.

With CC(C)(C)CC(C)(C)c1ccccc1O the Potency [1] was 34.9 µM (active), the Potency [3] was 24.5 µM (active) and the Potency [4] was 54.8 µM (active). The Potency [5] was 39.1 µM (active) and the Potency [6] was “inactive”.

With Nc1ncnc2c1ncn2[C@@H]1O[C@H](COP(=O)(O)O)[C@@H](O)[C@H]1O the Potency [1] was “inactive”, the Potency [2] was “inactive” and the Potency [4] was “inactive”. The Potency [5] was “inactive” and the Potency [6] was “inactive”.

With CN(C)CCOC(c1ccccc1)c1ccccc1 (tested in a mixture with another compound) the Potency [1] was “inactive”, the Potency [8] was “inactive” and the Potency [6] was “inactive”.

In the case of CC1(C)C(=O)N(Br)C(=O)N1Br, the Potency [1] is reported as “inactive”, the Potency [5] is reported as “inactive” and the Potency [7] is reported as “inactive”. For the same molecule, the Potency [8] was “inactive”, the Potency [6] was “inactive” and the Potency [9] was “inactive”.

With C=CC(=O)OCCC#N the Potency [1] was “inactive”, the Potency [3] was “inactive” and the Potency [5] was “inactive”. The Potency [7] was “inactive”, the outcome [10] was “inactive” and the Potency [8] was “inactive”. For the same molecule, the Potency [6] was “inactive” and the Potency [9] was “inactive”.

For C=CC(=O)OCCOCC(CC)(COCCOC(=O)C=C)COCCOC(=O)C=C, the Potency [2] was 6.37 µM (active), the Potency [3] was 4.51 µM (active) and the Potency [4] was 5.06 µM (active). For the same molecule, the Potency [5] was 22.8 µM (active).

In the case of CC(COC(=O)c1ccccc1)OC(=O)c1ccccc1 (configuration not stated), the Potency [1] is reported as “inactive”, the Potency [3] is reported as “inactive” and the Potency [4] is reported as 61.1 µM (active). For the same molecule, the Potency [5] was “inactive”.

In the case of CCCCCCCCCCCC(=O)N(CC)CC, the Potency [1] is reported as “inactive”, the Potency [3] is reported as 30.6 µM (active) and the Potency [5] is reported as “inactive”. For the same molecule, the Potency [6] was “inactive”.

In the case of Cc1ccc2ccc3cccc4ccc1c2c34, the Potency [2] is reported as “inactive”, the Potency [3] is reported as “inactive” and the Potency [4] is reported as “inactive”.

With O=C1NC2CCCCN2C12CCN(CCCN1c3ccccc3CCc3ccc(Cl)cc31)CC2 (configuration not stated) the Potency [2] was 9.44 µM (active), the Potency [3] was 13.3 µM (active) and the Potency [4] was 13.3 µM (active).

In the case of CCCCN(CCCC)CCC(O)c1cc2c(Cl)cc(Cl)cc2c2cc(C(F)(F)F)ccc12 (configuration not stated), the Potency [1] is reported as “inactive”, the Potency [2] is reported as 11.4 µM (active) and the Potency [4] is reported as 10.1 µM (active). For the same molecule, the Potency [5] was “inactive” and the Potency [6] was “inactive”.

In the case of CN(C)CCCN1c2ccccc2Sc2ccc(C(F)(F)F)cc21, the Potency [2] is reported as 7.5 µM (active), the Potency [3] is reported as 8.41 µM (active) and the Potency [4] is reported as 11.9 µM (active).

For Brc1ccccc1-c1ccccc1, the Potency [1] was “inactive”, the Potency [3] was 41 µM (active) and the Potency [4] was 41 µM (active). The Potency [5] was “inactive” and the Potency [6] was “inactive”.

With C=CC(C)(CCC=C(C)C)OC(=O)/C=C/c1ccccc1 (configuration not stated) the Potency [1] was “inactive”, the Potency [7] was “inactive” and the outcome [10] was “inactive”. The Potency [8] was “inactive”, the Potency [6] was “inactive” and the Potency [9] was “inactive”.

In the case of c1cc2c3c(c1)ccc1cccc(c13)C2, the Potency [1] is reported as “inactive”, the Potency [2] is reported as “inactive” and the Potency [6] is reported as “inactive”.

With CCCCCCCC/C=C/CCCOC(C)=O the Potency [1] was “inactive”, the Potency [2] was “inactive” and the Potency [4] was “inactive”. For the same molecule, the Potency [5] was “inactive” and the Potency [6] was “inactive”.

For CCN(CC)CCOc1ccc(C(O)(Cc2ccc(Cl)cc2)c2ccc(C)cc2)cc1 (configuration not stated), the Potency [2] was 2.11 µM (active), the Potency [3] was 2.11 µM (active) and the Potency [4] was 2.98 µM (active). The Potency [5] was 16.9 µM (active).

In the case of CC(C)(C)c1cc(/C=C2\SC(=N)NC2=O)cc(C(C)(C)C)c1O, the Potency [2] is reported as 43.3 µM (active), the Potency [3] is reported as 61.1 µM (active) and the Potency [4] is reported as 17.2 µM (active). For the same molecule, the Potency [5] was 49 µM (active).

In the case of C=CCCCCCCC=C, the Potency [1] is reported as “inactive”, the Potency [2] is reported as “inactive” and the Potency [4] is reported as “inactive”. For the same molecule, the Potency [6] was “inactive”.

Source: PubChem BioAssay (Tox21)
